Data reported in PubChem BioAssay AID1159580 (chemical genetic matrix, 2015).
In all, about 5,500 compounds went through this assay and about 2,000 (36%) were called active. Another 18% or so got no clear call; they are omitted. No stated cut-off is given here; in the data, active means normalized growth mostly below about 0.91 (no sharp cut-off); inconclusive means no clear call, values can overlap the other calls; inactive means mostly above about 0.92. The list shows a part of the results.

Assay: chemical genetic growth profiling, strain panel (AID 1159580);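 further: tested at 20 µM; growth read once vehicle control cultures reached saturation at 30 °C; 1 = growth at the plate median or of vehicle wells; lower values mean less growth of the strain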
Conditions: growth OD

Measured: normalized growth

CCN1C[C@]2(C)CC[C@H](OC)[C@]34C2[C@H](O)[C@]2(OCO[C@@]25C[C@H](OC)[C@H]2C[C@]3(O)C5[C@H]2O)C14
inactive: S. cerevisiae deletion strains, locus YAL013W, strain DEP1, active compounds read low 0.998 | S. cerevisiae deletion strains, locus YBR021W, strain FUR4, active compounds read low 1.01 | S. cerevisiae deletion strains, locus YBR229C, strain ROT2, active compounds read low 1.01 | S. cerevisiae deletion strains, locus YCL029C, strain bik1, active compounds read low 1.01 | S. cerevisiae deletion strains, locus YDL035C, strain GPR1, active compounds read low 1.03 | S. cerevisiae deletion strains, locus YDL074C, strain BRE1, active compounds read low 1.04 | S. cerevisiae deletion strains, locus YDL101C, strain DUN1, active compounds read low 1.01 | S. cerevisiae deletion strains, locus YDL134C, strain PPH21, active compounds read low 1.01 | S. cerevisiae deletion strains, locus YDL185W, strain tfp1, active compounds read low 1 | S. cerevisiae deletion strains, locus YDL192W, strain arf1, active compounds read low 1.01 | S. cerevisiae deletion strains, locus YDR101C, strain arx1, active compounds read low 0.995 | S. cerevisiae deletion strains, locus YDR150W, strain NUM1, active compounds read low 0.988 | S. cerevisiae deletion strains, locus YDR162C, strain NBP2, active compounds read low 0.992 | S. cerevisiae deletion strains, locus YDR318W, strain mcm21, active compounds read low 1.01 | S. cerevisiae deletion strains, locus YDR388W, active compounds read low 1.01 | S. cerevisiae deletion strains, locus YDR502C, strain sam2, active compounds read low 0.998 | S. cerevisiae deletion strains, locus YEL061C, strain CIN8, active compounds read low 0.994 | S. cerevisiae deletion strains, locus YER110C, active compounds read low 1.01 | S. cerevisiae deletion strains, locus YER155C, strain BEM2, active compounds read low 0.981 | S. cerevisiae deletion strains, locus YER167W, strain BCK2, active compounds read low 1 | S. cerevisiae deletion strains, locus YGL078C, strain dbp3, active compounds read low 0.998 | S. cerevisiae deletion strains, locus YGL086W, strain mad1, active compounds read low 1 | S. cerevisiae deletion strains, locus YGL248W, strain PDE1, active compounds read low 1 | S. cerevisiae deletion strains, locus YGR078C, strain PAC10, active compounds read low 1.03 | S. cerevisiae deletion strains, locus YGR135W, strain pre9, active compounds read low 1.01 | S. cerevisiae deletion strains, locus YGR229C, strain SMI1, active compounds read low 0.999 | S. cerevisiae deletion strains, locus YGR252W, strain gcn5, active compounds read low 1.02 | S. cerevisiae deletion strains, locus YHR030C, strain SLT2, active compounds read low 0.999 | S. cerevisiae deletion strains, locus YHR079C, strain IRE1 (second series), active compounds read low 1.01 | S. cerevisiae deletion strains, locus YHR094C, strain hxt1, active compounds read low 1 | S. cerevisiae deletion strains, locus YHR129C, strain ARP1, active compounds read low 1 | S. cerevisiae deletion strains, locus YHR200W, strain rpn10, active compounds read low 1 | S. cerevisiae deletion strains, locus YIL066C, strain RNR3, active compounds read low 1 | S. cerevisiae deletion strains, locus YIL073C, strain SPO22, active compounds read low 1 | S. cerevisiae deletion strains, locus YIL125W, strain kgd1, active compounds read low 1 | S. cerevisiae deletion strains, locus YIR030C, strain dcg1, active compounds read low 1 | S. cerevisiae deletion strains, locus YJL095W, strain BCK1, active compounds read low 1.04 | S. cerevisiae deletion strains, locus YJL134W, strain LCB3, active compounds read low 0.999 | S. cerevisiae deletion strains, locus YJL168C, strain set2, active compounds read low 1.01 | S. cerevisiae deletion strains, locus YJL187C, strain SWE1 (second series), active compounds read low 1.01 | S. cerevisiae deletion strains, locus YJR043C, strain POL32, active compounds read low 1.01 | S. cerevisiae deletion strains, locus YJR075W, strain HOC1, active compounds read low 1 | S. cerevisiae deletion strains, locus YKL009W, strain mrt4, active compounds read low 1.02 | S. cerevisiae deletion strains, locus YKL068W, active compounds read low 0.991 | S. cerevisiae deletion strains, locus YKL085W, strain MDH1 (second series), active compounds read low 0.999 | S. cerevisiae deletion strains, locus YKL085W, strain MDH1, active compounds read low 0.999 | S. cerevisiae deletion strains, locus YKL190W, strain CNB1, active compounds read low 0.967 | S. cerevisiae deletion strains, locus YKR001C, strain vps1, active compounds read low 1.01 | S. cerevisiae deletion strains, locus YLR039C, strain RIC1, active compounds read low 1.03 | S. cerevisiae deletion strains, locus YLR058C, strain SHM2, active compounds read low 1.01 | S. cerevisiae deletion strains, locus YLR102C, strain apc9, active compounds read low 1 | S. cerevisiae deletion strains, locus YLR262C, strain YPT6, active compounds read low 1.03 | S. cerevisiae deletion strains, locus YLR268W, strain sec22, active compounds read low 1.02 | S. cerevisiae deletion strains, locus YLR330W, strain CHS5, active compounds read low 1.01 | S. cerevisiae deletion strains, locus YLR342W, strain FKS1 (second series), active compounds read low 1.03 | S. cerevisiae deletion strains, locus YLR371W, strain rom2, active compounds read low 1 | S. cerevisiae deletion strains, locus YLR418C, strain cdc73, active compounds read low 1.04 | S. cerevisiae deletion strains, locus YML016C, strain PPZ1, active compounds read low 1 | S. cerevisiae deletion strains, locus YML032C, strain rad52, active compounds read low 1 | S. cerevisiae deletion strains, locus YML124C, strain tub3, active compounds read low 1 | S. cerevisiae deletion strains, locus YMR078C, strain ctf18, active compounds read low 1.01 | S. cerevisiae deletion strains, locus YMR223W, strain ubp8, active compounds read low 0.998 | S. cerevisiae deletion strains, locus YMR263W, strain SAP30, active compounds read low 0.998 | S. cerevisiae deletion strains, locus YMR307W, strain GAS1, active compounds read low 1.07 | S. cerevisiae deletion strains, locus YNL067W, strain RPL9B, active compounds read low 0.995 | S. cerevisiae deletion strains, locus YNL128W, strain TEP1, active compounds read low 1 | S. cerevisiae deletion strains, locus YNL153C, strain GIM3, active compounds read low 1 | S. cerevisiae deletion strains, locus YNL233W, strain BNI4, active compounds read low 1.01 | S. cerevisiae deletion strains, locus YNL250W, strain rad50, active compounds read low 0.999 | S. cerevisiae deletion strains, locus YNL271C, strain bni1, active compounds read low 1.01 | S. cerevisiae deletion strains, locus YNL298W, strain CLA4, active compounds read low 1 | S. cerevisiae deletion strains, locus YNL307C, strain MCK1, active compounds read low 1.02 | S. cerevisiae deletion strains, locus YNL322C, strain KRE1, active compounds read low 1 | S. cerevisiae deletion strains, locus YNR052C, strain pop2, active compounds read low 1.01 | S. cerevisiae deletion strains, locus YOL006C, strain TOP1, active compounds read low 1.02 | S. cerevisiae deletion strains, locus YOL012C, strain htz1 1.33 | S. cerevisiae deletion strains, locus YOL147C, strain pex11, active compounds read low 1.01 | S. cerevisiae deletion strains, locus YOR061W, strain CKA2, active compounds read low 1.01 | S. cerevisiae deletion strains, locus YOR069W, strain VPS5, active compounds read low 1 | S. cerevisiae deletion strains, locus YOR136W, strain idh2, active compounds read low 1.01 | S. cerevisiae deletion strains, locus YOR144C, strain elg1, active compounds read low 1.01 | S. cerevisiae deletion strains, locus YOR184W, strain ser1, active compounds read low 1.03 | S. cerevisiae deletion strains, locus YOR316C, strain cot1, active compounds read low 1 | S. cerevisiae deletion strains, locus YPL055C, strain LGE1, active compounds read low 0.987 | S. cerevisiae deletion strains, locus YPL241C, strain CIN2, active compounds read low 0.998 | S. cerevisiae deletion strains, locus YPR119W, strain clb2, active compounds read low 1 | S. cerevisiae deletion strains, locus YPR141C, strain kar3, active compounds read low 1 | S. cerevisiae deletion strains, locus YPR163C, strain tif3, active compounds read low 1.02 | S. cerevisiae deletion strains, locus YPR167C, strain met16, active compounds read low 1.01 | S. cerevisiae deletion strains, strain wtn01, active compounds read low 1 | S. cerevisiae strains, strain wild type, active compounds read low 0.987
